What was measured:
Details in all cases: treatment time: 24 h
A549-ACTB-RAB5A [1] = assay: lowest phenotypically active concentration; higher = less potent
Procedure, shortened: (§1)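 Cells from fifteen gene-edited reporter lines (A549, HepG2 and WPMY1) were treated for 24 h at 0.3, 1, 3 or 9 µM and imaged live, four wells per condition. Features were normalised per well to solvent control wells. A condition deviated if ≥3 of 4 wells passed the 95th percentile of control Euclidean distances and was reproducible if its median replicate Pearson correlation beat the 95th percentile of non-replicates; phenotypic activity needed both.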

A549-GM130-SQSTM1 [2] = assay: as above
Procedure, shortened: as §1

A549-TUBA1B-RELA [3] = assay: as above
Procedure, shortened: as §1

WPMY1-CANX-COX4 [4] = assay: as above
Procedure, shortened: as §1

WPMY1-GM130-SQSTM1 [5] = assay: as above
Procedure, shortened: as §1

A549-ACTB-RAB5A [6] = assay: phenotypically active (imaging signature differs from DMSO and reproducible) at any of 0.3-9 uM (binary (1 = active, 0 = inactive)); higher = active
Procedure, shortened: as §1

A549-CANX-COX4 = assay: as above
Procedure, shortened: as §1

A549-GM130-SQSTM1 [7] = assay: as above
Procedure, shortened: as §1

A549-TP53BP1-CLTA = assay: as above
Procedure, shortened: as §1

A549-TUBA1B-RELA [8] = assay: as above
Procedure, shortened: as §1

HepG2-ACTB-RAB5A = assay: as above
Procedure, shortened: as §1

HepG2-CANX-COX4 = assay: as above
Procedure, shortened: as §1

HepG2-GM130-SQSTM1 = assay: as above
Procedure, shortened: as §1

HepG2-TP53BP1-CLTA = assay: as above
Procedure, shortened: as §1

HepG2-TUBA1B-RELA = assay: as above
Procedure, shortened: as §1

WPMY1-ACTB-RAB5A = assay: as above
Procedure, shortened: as §1

WPMY1-CANX-COX4 [9] = assay: as above
Procedure, shortened: as §1

WPMY1-GM130-SQSTM1 [10] = assay: as above
Procedure, shortened: as §1

WPMY1-TP53BP1-CLTA = assay: as above
Procedure, shortened: as §1

WPMY1-TUBA1B-RELA = assay: as above
Procedure, shortened: as §1

Nc1cc(N)c(N)cc1N [FAK Inhibitor 14]
9 µM: lowest phenotypically active concentration (A549-GM130-SQSTM1 [2]) | lowest phenotypically active concentration (WPMY1-CANX-COX4 [4])
3 µM: lowest phenotypically active concentration (A549-ACTB-RAB5A [1]) | lowest phenotypically active concentration (A549-TUBA1B-RELA [3]) | lowest phenotypically active concentration (WPMY1-GM130-SQSTM1 [5])
inactive: phenotypically active (A549-CANX-COX4) 0 | phenotypically active (A549-TP53BP1-CLTA) 0 | phenotypically active (HepG2-ACTB-RAB5A) 0 | phenotypically active (HepG2-CANX-COX4) 0 | phenotypically active (HepG2-GM130-SQSTM1) 0
active: phenotypically active (A549-ACTB-RAB5A [6]) 1 | phenotypically active (A549-GM130-SQSTM1 [7]) 1 | phenotypically active (A549-TUBA1B-RELA [8]) 1 | phenotypically active (HepG2-TP53BP1-CLTA) 1 | phenotypically active (HepG2-TUBA1B-RELA) 1 | phenotypically active (WPMY1-ACTB-RAB5A) 1 | phenotypically active (WPMY1-CANX-COX4 [9]) 1 | phenotypically active (WPMY1-GM130-SQSTM1 [10]) 1 | phenotypically active (WPMY1-TP53BP1-CLTA) 1 | phenotypically active (WPMY1-TUBA1B-RELA) 1

O=c1cc(-c2ccccc2)oc2cc(O)cc(O)c12 [Chrysin]
9 µM: lowest phenotypically active concentration (A549-ACTB-RAB5A [1]) | lowest phenotypically active concentration (A549-GM130-SQSTM1 [2]) | lowest phenotypically active concentration (WPMY1-CANX-COX4 [4])
active: phenotypically active (A549-ACTB-RAB5A [6]) 1 | phenotypically active (A549-GM130-SQSTM1 [7]) 1 | phenotypically active (WPMY1-CANX-COX4 [9]) 1 | phenotypically active (WPMY1-TP53BP1-CLTA) 1
inactive: phenotypically active (A549-CANX-COX4) 0 | phenotypically active (A549-TP53BP1-CLTA) 0 | phenotypically active (A549-TUBA1B-RELA [8]) 0 | phenotypically active (HepG2-ACTB-RAB5A) 0 | phenotypically active (HepG2-CANX-COX4) 0 | phenotypically active (HepG2-GM130-SQSTM1) 0 | phenotypically active (HepG2-TP53BP1-CLTA) 0 | phenotypically active (HepG2-TUBA1B-RELA) 0 | phenotypically active (WPMY1-ACTB-RAB5A) 0 | phenotypically active (WPMY1-GM130-SQSTM1 [10]) 0 | phenotypically active (WPMY1-TUBA1B-RELA) 0

CN1c2ccc([N+](=O)[O-])cc2N=C(c2ccc(C(=O)O)cc2)c2cc3c(cc21)C(C)(C)CCC3(C)C
active: phenotypically active (A549-ACTB-RAB5A [6]) 1 | phenotypically active (A549-GM130-SQSTM1 [7]) 1 | phenotypically active (A549-TUBA1B-RELA [8]) 1 | phenotypically active (HepG2-TUBA1B-RELA) 1
9 µM: lowest phenotypically active concentration (A549-ACTB-RAB5A [1]) | lowest phenotypically active concentration (A549-GM130-SQSTM1 [2]) | lowest phenotypically active concentration (A549-TUBA1B-RELA [3])
inactive: phenotypically active (A549-CANX-COX4) 0 | phenotypically active (A549-TP53BP1-CLTA) 0 | phenotypically active (HepG2-ACTB-RAB5A) 0 | phenotypically active (HepG2-CANX-COX4) 0 | phenotypically active (HepG2-GM130-SQSTM1) 0 | phenotypically active (HepG2-TP53BP1-CLTA) 0 | phenotypically active (WPMY1-ACTB-RAB5A) 0 | phenotypically active (WPMY1-CANX-COX4 [9]) 0 | phenotypically active (WPMY1-GM130-SQSTM1 [10]) 0 | phenotypically active (WPMY1-TP53BP1-CLTA) 0 | phenotypically active (WPMY1-TUBA1B-RELA) 0

CNC(=O)c1cc(Oc2ccc(NC(=O)Nc3ccc(Cl)c(C(F)(F)F)c3)c(F)c2)ccn1 [regorafenib]
active: phenotypically active (A549-ACTB-RAB5A [6]) 1 | phenotypically active (A549-TP53BP1-CLTA) 1 | phenotypically active (HepG2-ACTB-RAB5A) 1 | phenotypically active (HepG2-CANX-COX4) 1 | phenotypically active (HepG2-GM130-SQSTM1) 1 | phenotypically active (HepG2-TP53BP1-CLTA) 1 | phenotypically active (HepG2-TUBA1B-RELA) 1 | phenotypically active (WPMY1-TP53BP1-CLTA) 1
inactive: phenotypically active (A549-CANX-COX4) 0 | phenotypically active (A549-GM130-SQSTM1 [7]) 0 | phenotypically active (A549-TUBA1B-RELA [8]) 0 | phenotypically active (WPMY1-ACTB-RAB5A) 0 | phenotypically active (WPMY1-CANX-COX4 [9]) 0 | phenotypically active (WPMY1-GM130-SQSTM1 [10]) 0 | phenotypically active (WPMY1-TUBA1B-RELA) 0
9 µM: lowest phenotypically active concentration (A549-ACTB-RAB5A [1])

Cc1ccc(S(=O)(=O)n2c(N)nc3ccccc32)cc1
active: phenotypically active (A549-ACTB-RAB5A [6]) 1 | phenotypically active (HepG2-ACTB-RAB5A) 1
inactive: phenotypically active (A549-CANX-COX4) 0 | phenotypically active (A549-GM130-SQSTM1 [7]) 0 | phenotypically active (A549-TP53BP1-CLTA) 0 | phenotypically active (A549-TUBA1B-RELA [8]) 0 | phenotypically active (HepG2-CANX-COX4) 0 | phenotypically active (HepG2-GM130-SQSTM1) 0 | phenotypically active (HepG2-TP53BP1-CLTA) 0 | phenotypically active (HepG2-TUBA1B-RELA) 0 | phenotypically active (WPMY1-ACTB-RAB5A) 0 | phenotypically active (WPMY1-CANX-COX4 [9]) 0 | phenotypically active (WPMY1-GM130-SQSTM1 [10]) 0 | phenotypically active (WPMY1-TP53BP1-CLTA) 0 | phenotypically active (WPMY1-TUBA1B-RELA) 0
9 µM: lowest phenotypically active concentration (A549-ACTB-RAB5A [1])

Cc1ccc(NC(=O)c2cccc(C(C)(C)C#N)c2)cc1Nc1ccc2ncn(C)c(=O)c2c1
1 µM: lowest phenotypically active concentration (A549-ACTB-RAB5A [1])
3 µM: lowest phenotypically active concentration (WPMY1-GM130-SQSTM1 [5])
inactive: phenotypically active (A549-CANX-COX4) 0 | phenotypically active (A549-GM130-SQSTM1 [7]) 0 | phenotypically active (WPMY1-TUBA1B-RELA) 0
active: phenotypically active (A549-ACTB-RAB5A [6]) 1 | phenotypically active (A549-TP53BP1-CLTA) 1 | phenotypically active (A549-TUBA1B-RELA [8]) 1 | phenotypically active (HepG2-ACTB-RAB5A) 1 | phenotypically active (HepG2-CANX-COX4) 1 | phenotypically active (HepG2-GM130-SQSTM1) 1 | phenotypically active (HepG2-TP53BP1-CLTA) 1 | phenotypically active (HepG2-TUBA1B-RELA) 1 | phenotypically active (WPMY1-ACTB-RAB5A) 1 | phenotypically active (WPMY1-CANX-COX4 [9]) 1 | phenotypically active (WPMY1-GM130-SQSTM1 [10]) 1 | phenotypically active (WPMY1-TP53BP1-CLTA) 1
9 µM: lowest phenotypically active concentration (A549-TUBA1B-RELA [3]) | lowest phenotypically active concentration (WPMY1-CANX-COX4 [4])
